Experimental data taken from the supplement of paper PMC10127200.
Counter-ions that a name gives are not always drawn.

How the values were obtained:
Assay in all cases: Euclidean distance of Cell Painting phenotypic profile (signed KS, 77 features) to DMSO centroid (dimensionless distance); 5 or 10 uM (library dependent); higher = stronger phenotypic change vs DMSO (phenoactivity)
Details in all cases: 48 h
786-O = system: 786-O
Method in brief: (§1)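 Five cancer lines and a healthy fibroblast line received library compounds at 10 or 5 uM (library-dependent, 0.1% DMSO final) for 48 h. Stained cells were imaged confocally at 20X (9 fields/well). Harmony extracted 77 features, each scored as a signed Kolmogorov-Smirnov statistic against same-plate vehicle wells. Profiles were plate-position corrected, correlation-weighted and replicate-averaged at the top dose. Phenoactivity is the Euclidean distance from each profile to the median vehicle profile.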

A549 = system: A549
Method in brief: as §1

DU145 = system: DU145
Method in brief: as §1

FB = system: FB
Method in brief: as §1

HEPG2 = system: HEPG2
Method in brief: as §1

OVCAR4 = system: OVCAR4
Method in brief: as §1

Structure (SMILES)	Euclidean distance (786-O)	Euclidean distance (A549)	Euclidean distance (DU145)	Euclidean distance (FB)	Euclidean distance (HEPG2)	Euclidean distance (OVCAR4)
CN(C/C=C/C#CC(C)(C)C)Cc1cccc2ccccc12 [Terbinafine]	1.56	0.66	0.898	0.587	1.36	1.18
COc1cc(O)c2c(c1)C(=O)c1cc(C)cc(O)c1C2=O [Rheochrysidin]	1.23	0.528	1.42	0.862	4.92	1.29
CCOC(CN1CCN(CC(C)C(=O)c2ccccc2)CC1)c1ccccc1 (configuration not stated) [Eprazinone 2HCl]	1.87	1.02	1.2	1.38	1.56	1.28
COc1ccc(COc2cc3oc(=O)c4cc(C(C)O)ccc4c3cc2OC)cc1 (configuration not stated) [Palomid 529 (P529)]	1.8	1.25	1.29	1.02	1.33	1.06
CC(C)NCC(O)COc1cccc2ccccc12 (configuration not stated) [Propranolol HCl]	1.23	0.818	0.949	0.645	0.798	1.01
CCCN(CCc1cccs1)[C@H]1CCc2c(O)cccc2C1 [Rotigotine]	0.962	0.896	0.662	0.9	0.437	0.97
CCCN1C[C@H](C)[C@@H](O)[C@](C)(O)[C@@H](CC)OC(=O)[C@H](C)[C@@H](O[C@H]2C[C@@](C)(OC)[C@@H](O)[C@H](C)O2)[C@H](C)[C@@H](O[C@@H]2O[C@H](C)C[C@H](N(C)C)[C@H]2O)[C@](C)(O)C[C@H]1C [Gamithromycin]	1.26	1.03	1.98	1.12	1.08	1.05
COC(=O)c1ccc2c(C(=Nc3ccc(N(C)C(=O)CN4CCN(C)CC4)cc3)c3ccccc3)c(O)[nH]c2c1 [Nintedanib Ethanesulfonate Salt]	3.68	3.84	2.5	4.88	3.9	4.19
CC(=O)O[C@H]1Cc2ccccc2N(C(N)=O)c2ccccc21 [Eslicarbazepine Acetate]	0.621	0.976	0.966	1.39	1.17	1.64
C[C@H](NC(=O)CCC(F)(F)F)C(=O)N[C@@H]1C(=O)N(CCO)c2ncccc2-c2ccccc21	0.859	0.929	1.3	0.741	0.66	1.09
O=[N+]([O-])c1ccc2c(c1)S(=O)(=O)C=C2 [Stattic]	5.16	2.51	2.61	3.89	1.16	4.56
CCCCCCCCCCCCCCCCCCOP(=O)([O-])OC1CC[N+](C)(C)CC1 [Perifosine (KRX-0401)]	1.95	1.09	0.853	1.23	2.19	1.79
CN(N=O)C(=O)NC1C(O)OC(CO)C(O)C1O (configuration not stated) [Streptozotocin (STZ)]	1.35	0.706	0.768	1.26	0.501	1.16
Cc1ccc2c(Cl)cc(Cl)c(O)c2n1 [Chlorquinaldol]	2.59	2.3	1.54	2.53	2.09	2.94
O=c1c2ccccc2oc2ccccc12 [Xanthone]	1	1.28	1.24	1.02	0.607	1.14
Cc1nc(-c2ccc(OCC(C)C)c(C#N)c2)sc1C(=O)O [Febuxostat]	0.758	0.915	0.667	0.514	0.375	0.978
CCN(CC)CCCC(C)Nc1ccnc2cc(Cl)ccc12 (configuration not stated) [Chloroquine Phosphate]	3.74	3.04	2.7	4.77	3.32	3.09
C=CC1=C(C(=O)O)N2C(=O)[C@@H](NC(=O)/C(=N\OCC(=O)O)c3csc(N)n3)[C@H]2SC1 [Cefixime]	1.35	0.916	0.778	1.38	0.6	1.73
C=CC(=O)Nc1cccc(Oc2nc(Nc3ccc(N4CCN(C)CC4)cc3)ncc2Cl)c1	2.42	2.73	2.46	4.15	2.28	3.17
Cc1nc(N)sc1-c1ccnc(Nc2ccc(N3CCOCC3)cc2)n1	2.86	3.52	1.18	1.92	2.08	2.59
c1ccc(-c2nn3c(c2-c2ccnc4cc(OCCN5CCOCC5)ccc24)CCC3)nc1	1.44	0.959	1.42	1.75	1.45	0.876
NC(=O)c1cccc2cn(-c3ccc([C@@H]4CCCNC4)cc3)nc12 [Niraparib (MK-4827) tosylate]	2.41	2.21	1.59	2.49	2.86	1.92
CS(=O)(=O)Nc1cc2occ(NC=O)c(=O)c2cc1Oc1ccccc1 [Iguratimod]	0.942	0.587	2.23	1.05	0.878	0.85
CC(C)c1c(C(=O)Nc2ccccc2)c(-c2ccccc2)c(-c2ccc(F)cc2)n1CC[C@@H](O)C[C@@H](O)CC(=O)O [Atorvastatin Calcium]	2.68	1.33	1.15	3.05	2.23	1.8

Structure (SMILES)	Euclidean distance (786-O)	Euclidean distance (A549)	Euclidean distance (DU145)	Euclidean distance (FB)	Euclidean distance (HEPG2)	Euclidean distance (OVCAR4)
COc1ccc(C[C@H](NC(=O)[C@H](C)NC(=O)CN2CCOCC2)C(=O)N[C@@H](Cc2ccccc2)C(=O)[C@@]2(C)CO2)cc1	5.28	4.5	5.11	5.13	5.18	6.2
CCNC(=O)[C@H]1O[C@@H](n2cnc3c(N)nc(NCCc4ccc(CCC(=O)O)cc4)nc32)[C@H](O)[C@@H]1O	0.618	0.662	0.916	0.846	0.636	0.752
COc1cc2ncnc(Nc3ccc(O)c(Br)c3)c2cc1OC	1.36	1.35	1.92	1.7	1.64	0.933
COc1ccc(CN2CCN(C(c3ccc(F)cc3)c3ccc(F)cc3)CC2)c(OC)c1OC [Lomerizine HCl]	0.896	1.09	0.808	1.17	1.31	0.83
C=CC(=O)Nc1cccc(Sc2nc(Nc3ccc(N4CCN(C)CC4)cc3)ncc2Cl)c1	2.96	3.04	2.04	3.82	3.02	2.64
COc1cc(N2CCC(N)CC2)ccc1Nc1ncc(Cl)c(-c2c[nH]c3ccccc23)n1	2.97	3.34	2.4	4.05	2.56	2.07
Cc1ccc(Sc2cncc3sc(C(N)=O)cc23)cc1	1.1	1.05	0.78	1.61	1.24	0.995
C[C@@H](c1nc(-c2ccc(C#N)cc2)cs1)[C@](O)(Cn1cncn1)c1cc(F)ccc1F [Isavuconazole]	1	1.45	1.02	0.654	1.55	1.43
CNC[C@@H](O)c1ccc(O)c(O)c1 [L-Adrenaline]	1.4	0.654	0.94	1.3	0.928	0.954
CCC(=O)O[C@]1(C(=O)SCF)[C@H](C)C[C@H]2[C@@H]3C[C@H](F)C4=CC(=O)C=C[C@]4(C)[C@@]3(F)[C@@H](O)C[C@@]21C [Fluticasone propionate]	1.77	2.26	2.6	1.83	0.813	1.61
C[n+]1cc2c3c(ccc2c2ccc4cc5c(cc4c21)OCO5)OCO3 [Sanguinarine chloride]	5.34	5	7.6	6.48	4.82	5.76
CCCNC(C)C(=O)Nc1ccccc1C (configuration not stated) [Prilocaine]	1.25	0.85	0.708	1.93	0.648	0.974
CC1(C)OC(=O)NC1=O [5.5-Dimethyloxazolidine-2.4-dione]	0.865	0.849	1.06	1.02	0.557	0.894
C[C@@H](N)[C@H]1CC[C@H](C(=O)Nc2ccncc2)CC1	3.12	3.33	3.45	2.59	1.02	3.15
CNCc1cc(-c2ccccc2F)n(S(=O)(=O)c2cccnc2)c1 [Vonoprazan Fumarate (TAK-438)]	0.884	0.5	0.972	1.23	0.474	0.89
COc1ccccc1N1CCN(CCN(C(=O)C2CCCCC2)c2ccccn2)CC1	0.724	1.67	1.84	3.28	2.11	4.14
CC(C)CN(C[C@@H](OP(=O)(O)O)[C@H](Cc1ccccc1)NC(=O)O[C@H]1CCOC1)S(=O)(=O)c1ccc(N)cc1 [Fosamprenavir calcium salt]	1.44	0.901	1.21	0.737	0.527	1.41
CCCCc1ncc(/C=C(\Cc2cccs2)C(=O)O)n1Cc1ccc(C(=O)O)cc1 [Eprosartan Mesylate]	0.683	0.706	1.64	0.647	1.3	1.44
CN1CCN(C2CCN(C(=O)Nc3cc(Oc4ccc(NC(=O)C5(C(=O)Nc6ccc(F)cc6)CC5)c(F)c4)ccn3)CC2)CC1 [Golvatinib (E7050)]	1.08	1.47	1.32	3.36	3.28	1.45
OCc1cc(C(O)CNCCCCCCOCCCCc2ccccc2)ccc1O (configuration not stated) [Salmeterol]	1.56	1.95	1.51	1.75	2.13	1.77
CCCCN(CCCC)CC(O)c1cc(Cl)cc2c1-c1ccc(Cl)cc1/C2=C/c1ccc(Cl)cc1 (configuration not stated) [Lumefantrine]	1.17	1.42	0.953	0.94	0.895	0.763
CCC(C)(C)C(=O)O[C@H]1C[C@@H](C)C=C2C=C[C@H](C)[C@H](CC[C@@H]3C[C@@H](O)CC(=O)O3)[C@H]21 [Simvastatin]	1.35	0.686	1.1	1.4	1.9	1.18
O=C(O)CCNC(=O)c1ccc(/N=N/c2ccc(O)c(C(=O)O)c2)cc1 [Balsalazide disodium]	0.73	0.808	0.796	0.76	0.576	0.971
